Laboratory results published in the supplement of paper PMC10849652.
Of roughly 8,800 targets only a part is listed; those with a hit were picked by preference. About 0.5% of all pairs of compound and target were hits.

Experiments:
Assay in all cases: log2 fold change, soluble protein after heating vs DMSO (PISA); higher = thermal stabilisation; K562 lysate, 10 uM; active = over 0.2 and 3.5 SD of the protein, either way, in both replicates (recomputed)
erlotinib = compound: C#Cc1cccc(Nc2ncnc3cc(OCCOC)c(OCCOC)cc23)c1 [erlotinib]
Procedure, shortened: (§1)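 Dounce homogenisation of K562 pellets in PBS pH 7.4 with 1 mM MgCl2 produced a crude extract, used at 1 mg/mL protein. Exposure to 10 μM compound lasted 30 min, and aliquots were then heated for 3 min across 48°C-58°C, pooled and brought to 0.5% NP-40 at 4°C. The supernatant after 21,000xg for 90 min was quantified by TMTpro 16plex LC-MS/MS with channel sums equalised. Duplicate values are given as log-two fold change in thermal stability relative to solvent controls.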

[1] = compound: C/C(=N\NC(=O)C1=CC(=CC=C1)S(=O)(=O)N2CCOCC2)/C3=C(C=CC(=C3)Cl)O
Procedure, shortened: as §1

[2] = compound: C1=CC(=CC=C1C2=NC3=C(N2)C=C(C=C3)C(=O)N)OC4=CC=C(C=C4)Cl
Procedure, shortened: as §1

[3] = compound: C1=CC2=C(C=CC(=C2)/C=C\3/C(=O)NC(=NCC4=CC=CS4)S3)N=C1
Procedure, shortened: as §1

[4] = compound: C1=CC2=NC=CN=C2C=C1/C=C/3\C(=O)NC(=O)S3
Procedure, shortened: as §1

[5] = compound: C1=CC=C(C=C1)C2=NC(=C(N2)C3=CC=NC=C3)C4=CC(=C(C=C4)Cl)O
Procedure, shortened: as §1

[6] = compound: C1=CC=C2C(=C1)C3=NNC4=CC=CC(=C43)C2=O
Procedure, shortened: as §1

[7] = compound: C1CCN(C1)C(=O)NC2=CC=CC(=C2)NC3=NC=C(C(=N3)NCCC4=CN=CN4)Br
Procedure, shortened: as §1

[8] = compound: C1CN(CCC1(CC2=CC=C(C=C2)Cl)N)C3=NC=NC4=C3C=CN4
Procedure, shortened: as §1

IRAK-1-4 Inhibitor I = compound: C1COCCN1CCN2C3=CC=CC=C3N=C2NC(=O)C4=CC(=CC=C4)[N+](=O)[O-] [IRAK-1-4 Inhibitor I]
Procedure, shortened: as §1

Measured: log2 fold change

TTL (UniProt Q8NG68)
Chain of UniProt Q8NG68 (Q8NG68 whole entry, looked up): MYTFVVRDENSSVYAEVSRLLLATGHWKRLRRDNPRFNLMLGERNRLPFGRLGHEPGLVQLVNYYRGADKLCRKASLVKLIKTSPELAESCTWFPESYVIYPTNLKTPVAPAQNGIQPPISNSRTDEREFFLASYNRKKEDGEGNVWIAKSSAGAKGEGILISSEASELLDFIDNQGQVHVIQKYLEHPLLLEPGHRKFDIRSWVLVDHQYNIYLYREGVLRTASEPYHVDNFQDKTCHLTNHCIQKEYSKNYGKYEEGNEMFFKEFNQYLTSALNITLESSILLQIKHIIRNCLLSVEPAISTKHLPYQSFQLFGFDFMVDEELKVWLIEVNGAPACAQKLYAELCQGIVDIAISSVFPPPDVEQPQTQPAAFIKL
inactive: erlotinib 0.056 | [1] 0.01 | [2] 0 | [3] 0.019 | [4] -0.001 | [5] -0.027 | [6] 0.097 | [7] 0.006 | [8] -0.074 | IRAK-1-4 Inhibitor I 0.019

TRIM23 (UniProt P36406)
inactive: erlotinib -0.044 | [1] -0.022 | [2] 0.037 | [3] 0.014 | [4] 0.034 | [5] 0.493 | [6] -0.011 | [7] -0.017 | [8] 0.105 | IRAK-1-4 Inhibitor I 0.183

UBXN6 (UniProt Q9BZV1)
Chain of UniProt Q9BZV1 (Q9BZV1 whole entry, looked up): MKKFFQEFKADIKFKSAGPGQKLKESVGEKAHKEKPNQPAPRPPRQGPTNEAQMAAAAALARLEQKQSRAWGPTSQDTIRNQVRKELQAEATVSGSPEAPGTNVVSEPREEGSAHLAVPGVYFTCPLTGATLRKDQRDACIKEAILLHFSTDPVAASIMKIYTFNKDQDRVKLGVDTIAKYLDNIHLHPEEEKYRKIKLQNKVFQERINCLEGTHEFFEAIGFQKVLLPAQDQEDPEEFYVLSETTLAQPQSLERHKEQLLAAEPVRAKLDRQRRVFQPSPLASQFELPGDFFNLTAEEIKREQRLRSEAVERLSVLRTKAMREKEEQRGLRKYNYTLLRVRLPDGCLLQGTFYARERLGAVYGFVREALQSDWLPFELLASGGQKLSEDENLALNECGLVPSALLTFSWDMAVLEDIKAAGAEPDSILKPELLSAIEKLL
inactive: erlotinib -0.02 | [1] 0.001 | [2] 0.001 | [3] -0.024 | [4] 0.006 | [5] 0.036 | [6] -0.073 | [7] 0 | [8] -0.005 | IRAK-1-4 Inhibitor I -0.007

TRIM56 (UniProt Q9BRZ2)
Chain of UniProt Q9BRZ2 (Q9BRZ2 whole entry, looked up): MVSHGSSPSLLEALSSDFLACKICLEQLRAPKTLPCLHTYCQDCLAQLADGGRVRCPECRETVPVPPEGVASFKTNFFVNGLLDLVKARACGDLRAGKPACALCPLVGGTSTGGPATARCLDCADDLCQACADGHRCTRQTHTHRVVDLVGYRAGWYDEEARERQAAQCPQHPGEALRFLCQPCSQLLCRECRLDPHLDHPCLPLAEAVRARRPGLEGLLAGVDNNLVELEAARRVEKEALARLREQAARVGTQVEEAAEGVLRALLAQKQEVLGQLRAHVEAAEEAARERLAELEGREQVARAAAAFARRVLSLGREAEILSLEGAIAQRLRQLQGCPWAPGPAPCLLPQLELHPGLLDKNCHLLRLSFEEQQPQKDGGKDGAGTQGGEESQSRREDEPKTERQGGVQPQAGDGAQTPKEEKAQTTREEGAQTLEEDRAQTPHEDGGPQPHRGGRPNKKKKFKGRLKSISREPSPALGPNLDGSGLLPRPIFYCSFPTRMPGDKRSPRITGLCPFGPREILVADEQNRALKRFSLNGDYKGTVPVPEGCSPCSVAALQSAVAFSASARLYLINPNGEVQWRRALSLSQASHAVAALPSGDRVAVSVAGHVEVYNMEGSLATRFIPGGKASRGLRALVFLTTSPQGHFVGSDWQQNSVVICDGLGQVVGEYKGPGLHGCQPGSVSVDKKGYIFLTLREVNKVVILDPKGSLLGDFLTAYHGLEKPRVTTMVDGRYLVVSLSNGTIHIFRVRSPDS
inactive: erlotinib 0.053 | [1] -0.021 | [2] 0.021 | [3] -0.049 | [4] 0.141 | [5] -0.013 | [6] 0.033 | [7] 0.039 | [8] 0.003 | IRAK-1-4 Inhibitor I 0.062

TBL2 (UniProt Q9Y4P3)
Chain of UniProt Q9Y4P3 (Q9Y4P3 whole entry, looked up): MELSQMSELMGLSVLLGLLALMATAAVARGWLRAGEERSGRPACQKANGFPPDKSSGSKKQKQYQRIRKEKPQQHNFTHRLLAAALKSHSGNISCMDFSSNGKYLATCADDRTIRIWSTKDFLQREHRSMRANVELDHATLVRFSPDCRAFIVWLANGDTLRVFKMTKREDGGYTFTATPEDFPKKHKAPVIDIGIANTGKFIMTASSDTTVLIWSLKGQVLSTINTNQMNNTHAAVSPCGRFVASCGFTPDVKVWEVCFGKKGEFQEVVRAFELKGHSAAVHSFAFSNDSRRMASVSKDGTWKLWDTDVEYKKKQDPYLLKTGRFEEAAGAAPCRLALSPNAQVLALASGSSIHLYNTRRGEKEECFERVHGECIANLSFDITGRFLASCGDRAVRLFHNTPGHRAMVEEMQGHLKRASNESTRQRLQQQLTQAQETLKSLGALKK
inactive: erlotinib -0.019 | [1] 0.061 | [2] -0.027 | [3] 0.061 | [4] -0.023 | [5] 0.038 | [6] -0.06 | [7] -0.027 | [8] 0.001 | IRAK-1-4 Inhibitor I -0.022

UBL5 (UniProt Q9BZL1)
Chain of UniProt Q9BZL1 (Q9BZL1 whole entry, looked up): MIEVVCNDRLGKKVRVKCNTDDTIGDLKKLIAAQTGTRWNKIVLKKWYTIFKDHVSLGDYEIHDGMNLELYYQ
inactive: erlotinib 0 | [1] 0.002 | [2] -0.02 | [3] 0.011 | [4] -0.079 | [5] 0 | [6] 0.049 | [7] 0.029 | [8] 0.004 | IRAK-1-4 Inhibitor I -0.062

TBC1D20 isoform 3 (UniProt Q96BZ9)
Chain of UniProt Q96BZ9 (Q96BZ9 whole entry, looked up): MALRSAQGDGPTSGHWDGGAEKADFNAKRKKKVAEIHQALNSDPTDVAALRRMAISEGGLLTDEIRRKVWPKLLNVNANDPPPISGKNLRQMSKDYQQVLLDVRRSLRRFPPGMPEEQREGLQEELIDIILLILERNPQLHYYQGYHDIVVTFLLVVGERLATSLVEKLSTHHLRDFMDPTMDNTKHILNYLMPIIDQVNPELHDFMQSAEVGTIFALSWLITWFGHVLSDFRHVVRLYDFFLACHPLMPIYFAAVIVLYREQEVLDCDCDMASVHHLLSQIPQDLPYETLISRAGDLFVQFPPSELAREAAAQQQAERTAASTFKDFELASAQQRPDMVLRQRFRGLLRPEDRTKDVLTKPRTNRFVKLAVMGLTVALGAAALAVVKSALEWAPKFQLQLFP
inactive: erlotinib -0.073 | [1] 0.142 | [2] -0.113 | [3] 0.043 | [4] 0.117 | [5] -0.038 | [6] -0.018 | [7] 0.033 | [8] 0.023 | IRAK-1-4 Inhibitor I 0.132

TRADD (UniProt Q15628)
Chain of UniProt Q15628 (Q15628 whole entry, looked up): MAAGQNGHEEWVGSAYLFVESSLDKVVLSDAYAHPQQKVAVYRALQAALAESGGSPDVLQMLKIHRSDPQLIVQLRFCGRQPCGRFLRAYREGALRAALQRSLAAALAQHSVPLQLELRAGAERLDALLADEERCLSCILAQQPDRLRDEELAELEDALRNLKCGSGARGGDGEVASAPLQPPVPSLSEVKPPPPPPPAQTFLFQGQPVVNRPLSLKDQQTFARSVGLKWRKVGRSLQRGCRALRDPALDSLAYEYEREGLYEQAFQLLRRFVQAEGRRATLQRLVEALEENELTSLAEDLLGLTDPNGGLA
active: [1] 0.258
inactive: erlotinib 0.053 | [2] 0.03 | [3] -0.224 | [4] 0.009 | [5] -0.013 | [6] 0.251 | [7] 0.029 | [8] 0.076 | IRAK-1-4 Inhibitor I 0.033

TBC1D23 (UniProt Q9NUY8)
Chain of UniProt Q9NUY8 (Q9NUY8 whole entry, looked up): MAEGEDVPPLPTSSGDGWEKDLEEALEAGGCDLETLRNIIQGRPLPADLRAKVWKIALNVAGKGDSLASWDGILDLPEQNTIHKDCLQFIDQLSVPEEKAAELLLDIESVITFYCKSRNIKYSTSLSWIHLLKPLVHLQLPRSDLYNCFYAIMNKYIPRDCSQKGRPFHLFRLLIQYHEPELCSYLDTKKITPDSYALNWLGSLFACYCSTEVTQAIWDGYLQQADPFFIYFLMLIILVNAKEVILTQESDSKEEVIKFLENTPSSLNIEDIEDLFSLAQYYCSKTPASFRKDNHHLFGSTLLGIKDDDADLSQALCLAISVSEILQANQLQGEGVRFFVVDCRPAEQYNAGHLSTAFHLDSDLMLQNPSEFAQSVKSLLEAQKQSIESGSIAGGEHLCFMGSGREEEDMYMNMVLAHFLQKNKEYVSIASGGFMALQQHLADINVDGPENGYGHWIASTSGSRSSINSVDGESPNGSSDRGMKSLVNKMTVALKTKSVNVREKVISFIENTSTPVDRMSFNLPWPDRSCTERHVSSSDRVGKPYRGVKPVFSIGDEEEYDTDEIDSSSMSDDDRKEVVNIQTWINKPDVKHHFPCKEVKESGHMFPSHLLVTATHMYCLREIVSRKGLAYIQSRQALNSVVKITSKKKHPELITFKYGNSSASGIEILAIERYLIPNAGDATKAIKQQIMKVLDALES
inactive: erlotinib 0.003 | [1] -0.01 | [2] 0.017 | [3] 0.022 | [4] -0.015 | [5] 0.011 | [6] -0.018 | [7] -0.018 | [8] -0.001 | IRAK-1-4 Inhibitor I 0

TPX2 (UniProt Q9ULW0)
inactive: erlotinib -0.014 | [1] -0.008 | [2] 0.032 | [3] -0.022 | [4] -0.013 | [5] 0.019 | [6] 0.001 | [7] -0.005 | [8] -0.026 | IRAK-1-4 Inhibitor I 0.006

TTC27 (UniProt Q6P3X3)
inactive: erlotinib 0.017 | [1] 0.018 | [2] -0.043 | [3] 0.004 | [4] 0.007 | [5] -0.014 | [6] -0.028 | [7] -0.015 | [8] 0.006 | IRAK-1-4 Inhibitor I -0.013

TMEM164 (UniProt Q5U3C3)
Chain of UniProt Q5U3C3 (Q5U3C3 whole entry, looked up): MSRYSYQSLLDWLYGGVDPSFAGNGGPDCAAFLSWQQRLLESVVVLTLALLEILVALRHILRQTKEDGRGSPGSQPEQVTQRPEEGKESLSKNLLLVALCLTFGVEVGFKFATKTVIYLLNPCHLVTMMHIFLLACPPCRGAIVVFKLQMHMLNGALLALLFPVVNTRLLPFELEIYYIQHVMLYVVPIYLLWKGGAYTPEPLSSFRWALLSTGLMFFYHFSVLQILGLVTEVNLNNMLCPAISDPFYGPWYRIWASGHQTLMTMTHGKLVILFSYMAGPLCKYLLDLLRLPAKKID
inactive: erlotinib 0.067 | [1] -0.141 | [2] -0.009 | [3] -0.093 | [4] 0.104 | [5] -0.056 | [6] -0.211 | [7] -0.057 | [8] 0.153 | IRAK-1-4 Inhibitor I 0.094

TLK1 isoform 2 (UniProt Q9UKI8)
inactive: erlotinib 0 | [1] -0.029 | [2] -0.024 | [3] -0.013 | [4] -0.007 | [5] -0.016 | [6] 0.145 | [7] 0.007 | [8] 0.099 | IRAK-1-4 Inhibitor I 0.023

UGDH (UniProt O60701)
inactive: erlotinib 0.002 | [1] 0.046 | [2] -0.02 | [3] -0.009 | [4] 0.02 | [5] -0.041 | [6] -0.051 | [7] -0.004 | [8] -0.052 | IRAK-1-4 Inhibitor I -0.053

TBC1D8B (UniProt Q0IIM8)
Chain of UniProt Q0IIM8 (Q0IIM8 whole entry, looked up): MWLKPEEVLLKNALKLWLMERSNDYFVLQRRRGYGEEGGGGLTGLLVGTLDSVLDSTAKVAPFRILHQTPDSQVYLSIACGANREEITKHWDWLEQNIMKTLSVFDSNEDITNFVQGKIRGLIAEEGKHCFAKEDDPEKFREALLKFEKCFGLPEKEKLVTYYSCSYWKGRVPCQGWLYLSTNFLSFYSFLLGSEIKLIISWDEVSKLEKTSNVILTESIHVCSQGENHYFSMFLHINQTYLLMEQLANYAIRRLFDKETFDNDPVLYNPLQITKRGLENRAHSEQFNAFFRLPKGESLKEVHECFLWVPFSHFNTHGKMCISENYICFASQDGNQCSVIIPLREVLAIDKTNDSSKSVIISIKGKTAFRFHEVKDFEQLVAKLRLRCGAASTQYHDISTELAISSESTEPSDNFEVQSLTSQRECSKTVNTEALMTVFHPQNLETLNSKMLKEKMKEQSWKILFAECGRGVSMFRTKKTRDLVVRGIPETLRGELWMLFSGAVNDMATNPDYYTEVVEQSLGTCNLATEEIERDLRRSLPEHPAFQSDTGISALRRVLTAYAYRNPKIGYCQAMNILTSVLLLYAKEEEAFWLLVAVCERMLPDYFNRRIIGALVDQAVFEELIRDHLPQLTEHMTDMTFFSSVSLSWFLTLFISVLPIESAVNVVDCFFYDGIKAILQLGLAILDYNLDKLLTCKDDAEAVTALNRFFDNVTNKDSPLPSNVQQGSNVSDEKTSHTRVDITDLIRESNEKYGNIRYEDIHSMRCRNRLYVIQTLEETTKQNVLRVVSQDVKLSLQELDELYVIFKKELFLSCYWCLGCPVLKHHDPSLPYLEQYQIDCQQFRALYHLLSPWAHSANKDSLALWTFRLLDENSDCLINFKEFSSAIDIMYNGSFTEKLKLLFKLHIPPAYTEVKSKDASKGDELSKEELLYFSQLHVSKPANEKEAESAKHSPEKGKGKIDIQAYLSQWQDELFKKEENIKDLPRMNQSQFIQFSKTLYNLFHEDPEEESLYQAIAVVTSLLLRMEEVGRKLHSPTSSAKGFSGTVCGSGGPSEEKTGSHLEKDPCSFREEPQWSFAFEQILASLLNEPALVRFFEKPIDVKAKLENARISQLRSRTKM
inactive: erlotinib -0.023 | [1] -0.376 | [2] 0.036 | [3] -0.041 | [4] 0 | [5] 0.01 | [6] 0.01 | [7] 0.017 | [8] 0.063 | IRAK-1-4 Inhibitor I 0.001
